# Measured values as given in PubChem BioAssay (EPA / NIEHS).
# Records with an inconclusive call do not appear. Calls of active or inactive are those of the source. The calls were made as follows: active = hit-call score of the fitted dose curve at least 0.9, where 1 is the maximum; inconclusive = response in the unintended direction; inactive = score below 0.9.
# Columns and labels:
# [1] = target: human Beta-secretase (BACE), BACE1 (gene 23621) (UniProt P56817); test: NVS_ENZ_hBACE: NovaScreen (NVS) Enzymatic Assay for human Beta-secretase (BACE) (AID 2283140);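 also: hits are inhibitors that reduce fluorescent substrate signal versus DMSO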
# human Beta-secretase (BACE), BACE1 (gene 23621), sequence (P56817 whole entry, looked up): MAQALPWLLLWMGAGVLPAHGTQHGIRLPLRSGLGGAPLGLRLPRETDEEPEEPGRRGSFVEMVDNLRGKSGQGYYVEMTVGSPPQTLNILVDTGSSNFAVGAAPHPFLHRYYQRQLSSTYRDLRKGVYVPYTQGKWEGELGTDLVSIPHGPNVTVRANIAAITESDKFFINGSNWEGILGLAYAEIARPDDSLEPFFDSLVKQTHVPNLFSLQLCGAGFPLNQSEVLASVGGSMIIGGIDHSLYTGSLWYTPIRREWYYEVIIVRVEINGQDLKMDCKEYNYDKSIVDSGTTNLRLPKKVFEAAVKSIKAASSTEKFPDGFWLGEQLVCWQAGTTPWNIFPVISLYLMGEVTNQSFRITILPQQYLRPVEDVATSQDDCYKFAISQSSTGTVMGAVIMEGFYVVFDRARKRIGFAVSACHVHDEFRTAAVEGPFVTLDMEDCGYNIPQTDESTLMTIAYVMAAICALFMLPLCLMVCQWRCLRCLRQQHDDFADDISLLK
# Outline: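 Cell-free assay of recombinant Sf9-expressed human BACE with fluorescent substrate, read by fluorescence intensity after 1 h. Primary screen in duplicate at 25 uM; actives then run in concentration series; loss of signal relative to DMSO.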
# [2] = target: human Esterase Plasma (ES), BCHE (gene 590) (UniProt P06276); test: NVS_ENZ_hES: NovaScreen (NVS) Enzymatic Assay for human Esterase Plasma (ES) (AID 2283157)
# human Esterase Plasma (ES), BCHE (gene 590), sequence (P06276 whole entry, looked up): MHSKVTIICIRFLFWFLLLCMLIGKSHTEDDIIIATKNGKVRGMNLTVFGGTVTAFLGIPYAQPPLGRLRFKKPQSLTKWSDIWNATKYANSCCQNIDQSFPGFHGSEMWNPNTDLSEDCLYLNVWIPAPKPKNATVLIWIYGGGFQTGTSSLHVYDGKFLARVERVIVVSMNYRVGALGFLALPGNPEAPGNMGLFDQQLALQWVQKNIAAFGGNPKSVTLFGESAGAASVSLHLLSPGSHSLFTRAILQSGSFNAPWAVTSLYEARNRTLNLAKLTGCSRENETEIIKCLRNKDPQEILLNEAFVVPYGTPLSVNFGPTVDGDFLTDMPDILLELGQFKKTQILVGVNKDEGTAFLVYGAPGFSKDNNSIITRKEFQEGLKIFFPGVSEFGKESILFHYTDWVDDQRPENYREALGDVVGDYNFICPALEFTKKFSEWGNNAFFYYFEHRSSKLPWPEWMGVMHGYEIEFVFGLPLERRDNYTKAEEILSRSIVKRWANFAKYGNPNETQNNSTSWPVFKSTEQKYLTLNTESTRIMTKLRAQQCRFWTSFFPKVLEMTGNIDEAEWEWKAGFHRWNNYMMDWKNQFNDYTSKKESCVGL
# Outline: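 Cell-free enzyme assay using esterase extracted from human plasma; colorimetric absorbance read 0.25 hour after dosing. Single-concentration duplicate screen at 25 uM, then concentration-response up to 50 uM; loss of signal scored against DMSO baseline.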
# [3] = target: human Dual Specificity Protein Phosphatase 3 (DUSP3), DUSP3 (gene 1845) (UniProt P51452); test: NVS_ENZ_hDUSP3: NovaScreen (NVS) Enzymatic Assay for human Dual Specificity Protein Phosphatase 3 (DUSP3) (AID 2283152);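 also: phosphatase activity of recombinant human DUSP3 on a fluorogenic substrate without cells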
# human Dual Specificity Protein Phosphatase 3 (DUSP3), DUSP3 (gene 1845), sequence (P51452 whole entry, looked up): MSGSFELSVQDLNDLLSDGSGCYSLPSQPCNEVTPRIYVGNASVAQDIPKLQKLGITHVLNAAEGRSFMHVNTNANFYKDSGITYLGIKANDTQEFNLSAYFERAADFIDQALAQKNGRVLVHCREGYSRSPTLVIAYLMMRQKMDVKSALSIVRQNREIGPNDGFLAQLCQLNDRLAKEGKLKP
# Outline: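 Cell-free assay with recombinant human DUSP3 and fluorogenic substrate, read by fluorescence intensity. Primary screen ran duplicate at 25 uM; actives followed up in concentration series; loss of signal versus DMSO scored.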
# [4] = target: human Caspase 5 (CASP5), CASP5 (gene 838) (UniProt P51878); test: NVS_ENZ_hCASP5: NovaScreen (NVS) Enzymatic Assay for human Caspase 5 (CASP5) (AID 2283137)
# human Caspase 5 (CASP5), CASP5 (gene 838), sequence (P51878 whole entry, looked up): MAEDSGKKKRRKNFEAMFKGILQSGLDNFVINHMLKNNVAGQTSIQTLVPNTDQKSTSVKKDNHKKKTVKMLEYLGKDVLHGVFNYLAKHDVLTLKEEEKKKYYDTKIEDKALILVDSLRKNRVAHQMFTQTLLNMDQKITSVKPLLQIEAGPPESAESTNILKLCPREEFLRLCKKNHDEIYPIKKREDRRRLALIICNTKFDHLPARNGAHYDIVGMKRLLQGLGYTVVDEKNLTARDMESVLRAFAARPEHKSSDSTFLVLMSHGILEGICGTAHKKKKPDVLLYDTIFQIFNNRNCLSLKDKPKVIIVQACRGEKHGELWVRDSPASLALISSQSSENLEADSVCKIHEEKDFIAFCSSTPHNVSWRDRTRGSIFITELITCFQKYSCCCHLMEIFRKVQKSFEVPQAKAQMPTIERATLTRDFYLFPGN
# Outline: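 Recombinant human caspase 5 expressed in E. coli, fluorogenic substrate, fluorescence read 2 h after dosing. Single-point 25 uM duplicate screen, then concentration-response to maximum 50 uM for actives; DMSO baseline.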
# [5] = target: human Caspase 4 (CASP4), CASP4 (gene 837) (UniProt P49662); test: NVS_ENZ_hCASP4: NovaScreen (NVS) Enzymatic Assay for human Caspase 4 (CASP4) (AID 2283143)
# human Caspase 4 (CASP4), CASP4 (gene 837), sequence (P49662 whole entry, looked up): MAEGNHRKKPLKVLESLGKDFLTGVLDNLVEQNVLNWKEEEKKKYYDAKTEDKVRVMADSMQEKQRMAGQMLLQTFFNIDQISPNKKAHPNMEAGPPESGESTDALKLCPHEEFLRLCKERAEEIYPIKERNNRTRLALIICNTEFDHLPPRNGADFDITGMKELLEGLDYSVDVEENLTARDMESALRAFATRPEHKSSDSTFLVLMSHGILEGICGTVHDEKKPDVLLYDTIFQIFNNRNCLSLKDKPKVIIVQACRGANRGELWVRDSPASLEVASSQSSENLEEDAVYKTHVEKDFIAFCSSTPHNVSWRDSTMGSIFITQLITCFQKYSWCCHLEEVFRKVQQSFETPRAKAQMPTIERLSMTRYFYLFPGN
# Outline: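 The cell-free assay used E. coli-expressed enzyme with a fluorogenic substrate, read 2 h after dosing. Signal loss was scored versus DMSO. Screening was in duplicate at 25 uM, then singleton concentration-response up to 50 uM.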
# [6] = target: human Elastase, ELANE (gene 1991) (UniProt P08246); test: NVS_ENZ_hElastase: NovaScreen (NVS) Enzymatic Assay for human Elastase (AID 2283153)
# human Elastase, ELANE (gene 1991), sequence (P08246 whole entry, looked up): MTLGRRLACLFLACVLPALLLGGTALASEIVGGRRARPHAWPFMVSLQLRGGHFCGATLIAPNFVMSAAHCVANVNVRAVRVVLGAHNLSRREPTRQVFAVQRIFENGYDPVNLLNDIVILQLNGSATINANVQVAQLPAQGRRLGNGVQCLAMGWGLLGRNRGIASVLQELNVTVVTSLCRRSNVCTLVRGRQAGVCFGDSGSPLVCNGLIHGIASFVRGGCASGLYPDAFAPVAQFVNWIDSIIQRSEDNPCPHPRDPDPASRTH
# Outline: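 Cell-free elastase from human neutrophils, 1.5 h after dosing, activity read by absorbance. Primary screen in duplicate at 25 uM; hits (e.g., 30% inhibition) rerun in singleton concentration-response up to 50 uM, fitted versus DMSO.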
# [7] = target: Glycogen synthase kinase-3 beta (Homo sapiens) (UniProt P49841); test: NVS_ENZ_hGSK3b: NovaScreen (NVS) Enzymatic Assay for human Glycogen Synthase Kinase-3 beta (GSK3b) (AID 2283165)
# Glycogen synthase kinase-3 beta (Homo sapiens), sequence (P49841 whole entry, looked up): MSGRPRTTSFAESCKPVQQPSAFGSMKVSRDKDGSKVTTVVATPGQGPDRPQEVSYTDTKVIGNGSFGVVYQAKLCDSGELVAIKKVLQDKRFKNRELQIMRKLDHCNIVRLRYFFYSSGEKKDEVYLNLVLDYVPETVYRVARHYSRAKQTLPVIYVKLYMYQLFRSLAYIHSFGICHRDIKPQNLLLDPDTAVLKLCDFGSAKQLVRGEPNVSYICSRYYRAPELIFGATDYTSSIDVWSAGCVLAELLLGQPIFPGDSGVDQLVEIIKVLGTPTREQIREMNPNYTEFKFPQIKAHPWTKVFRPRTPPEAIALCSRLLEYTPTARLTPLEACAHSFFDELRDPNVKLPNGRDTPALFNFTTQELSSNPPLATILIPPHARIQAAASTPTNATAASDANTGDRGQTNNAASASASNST
# Outline: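 Recombinant enzyme with specific fluorescent substrate, 1 h, product separated by electrophoretic mobility shift. Primary duplicate screen at 25 uM; actives (e.g. 30% inhibition) followed in singleton concentration-response to 50 uM. Signal loss fitted versus DMSO.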
# [8] = target: human Insulin Receptor (InsR), INSR (gene 3643) (UniProt P06213); test: NVS_ENZ_hInsR: NovaScreen (NVS) Enzymatic Assay for human Insulin Receptor (InsR) (AID 2283168)
# Outline: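 Fluorescent substrate phosphorylation by recombinant kinase, product resolved by electrophoretic mobility shift, read 1 h after dosing. Screened in duplicate at 25 uM; hits (e.g., 30% inhibition) run in concentration-response to 50 uM; DMSO as baseline.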
# [9] = target: human Acid Phosphatase 1 (ACP1), ACP1 (gene 52) (UniProt P24666); test: NVS_ENZ_hACP1: NovaScreen (NVS) Enzymatic Assay for human Acid Phosphatase 1 (ACP1) (AID 2283136)
# human Acid Phosphatase 1 (ACP1), ACP1 (gene 52), sequence (P24666 whole entry, looked up): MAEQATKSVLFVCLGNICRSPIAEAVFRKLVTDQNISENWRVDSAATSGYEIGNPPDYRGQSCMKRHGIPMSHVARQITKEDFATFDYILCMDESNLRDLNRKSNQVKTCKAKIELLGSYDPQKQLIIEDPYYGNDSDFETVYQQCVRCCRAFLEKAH
# Outline: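 Recombinant enzyme expressed in Sf9 cells, tested cell-free; activity read by fluorescence with electrophoretic mobility shift separation of substrate and product, 1.5 h after dosing. Primary screen in duplicate at 25 uM, actives then run in concentration series; loss of signal versus DMSO.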
# [10] = target: human AKT serine/threonine Kinase 1 (AKT1), AKT1 (gene 207) (UniProt P31749); test: NVS_ENZ_hAKT1: NovaScreen (NVS) Enzymatic Assay for human AKT serine/threonine Kinase 1 (AKT1) (AID 2283138)
# human AKT serine/threonine Kinase 1 (AKT1), AKT1 (gene 207), sequence (P31749 whole entry, looked up): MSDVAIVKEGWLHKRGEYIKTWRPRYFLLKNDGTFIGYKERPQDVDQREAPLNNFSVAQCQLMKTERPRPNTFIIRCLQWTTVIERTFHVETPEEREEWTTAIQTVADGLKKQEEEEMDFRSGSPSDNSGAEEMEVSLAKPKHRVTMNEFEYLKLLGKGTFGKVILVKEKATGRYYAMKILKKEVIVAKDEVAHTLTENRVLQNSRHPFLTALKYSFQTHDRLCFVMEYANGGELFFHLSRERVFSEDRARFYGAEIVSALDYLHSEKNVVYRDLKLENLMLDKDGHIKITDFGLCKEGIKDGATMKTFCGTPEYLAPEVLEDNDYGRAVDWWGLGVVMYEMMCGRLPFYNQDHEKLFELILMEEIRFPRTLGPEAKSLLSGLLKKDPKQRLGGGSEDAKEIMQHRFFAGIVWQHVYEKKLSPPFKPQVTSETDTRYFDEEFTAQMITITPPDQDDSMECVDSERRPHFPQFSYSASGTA
# Outline: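 Recombinant human AKT1 with a specific substrate, product separated by electrophoretic mobility shift, read after 1 h. Compounds at 25 uM in duplicate, then concentration-response up to 50 uM for hits; inhibition relative to DMSO.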
# [11] = target: human Caspase 8 (CASP8), CASP8 (gene 841) (UniProt Q14790); test: NVS_ENZ_hCASP8: NovaScreen (NVS) Enzymatic Assay for human Caspase 8 (CASP8) (AID 2283146)
# human Caspase 8 (CASP8), CASP8 (gene 841), sequence (Q14790 whole entry, looked up): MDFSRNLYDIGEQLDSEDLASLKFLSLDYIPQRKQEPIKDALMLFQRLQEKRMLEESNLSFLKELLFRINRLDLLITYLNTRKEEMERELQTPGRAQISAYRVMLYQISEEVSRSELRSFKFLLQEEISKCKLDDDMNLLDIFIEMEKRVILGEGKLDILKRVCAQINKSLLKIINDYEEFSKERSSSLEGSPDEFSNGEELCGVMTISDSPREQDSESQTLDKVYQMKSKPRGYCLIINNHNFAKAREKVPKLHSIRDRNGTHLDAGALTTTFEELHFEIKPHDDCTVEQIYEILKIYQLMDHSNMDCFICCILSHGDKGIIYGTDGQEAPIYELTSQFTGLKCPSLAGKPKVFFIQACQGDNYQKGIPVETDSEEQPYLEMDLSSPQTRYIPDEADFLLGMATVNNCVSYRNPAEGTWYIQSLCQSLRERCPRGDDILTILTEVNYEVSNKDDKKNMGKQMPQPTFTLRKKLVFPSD
# Outline: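 E. coli-expressed enzyme was used in a cell-free fluorogenic substrate assay read 1 h after dosing. Loss of signal was scored relative to DMSO, and the primary screen was run in duplicate at 25 uM.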
# [12] = target: human Colony Stimulating Factor 1 Receptor (CSF1R), CSF1R (gene 1436) (UniProt P07333); test: NVS_ENZ_hCSF1R: NovaScreen (NVS) Enzymatic Assay for human Colony Stimulating Factor 1 Receptor (CSF1R) (AID 2283150)
# human Colony Stimulating Factor 1 Receptor (CSF1R), CSF1R (gene 1436), sequence (P07333 whole entry, looked up): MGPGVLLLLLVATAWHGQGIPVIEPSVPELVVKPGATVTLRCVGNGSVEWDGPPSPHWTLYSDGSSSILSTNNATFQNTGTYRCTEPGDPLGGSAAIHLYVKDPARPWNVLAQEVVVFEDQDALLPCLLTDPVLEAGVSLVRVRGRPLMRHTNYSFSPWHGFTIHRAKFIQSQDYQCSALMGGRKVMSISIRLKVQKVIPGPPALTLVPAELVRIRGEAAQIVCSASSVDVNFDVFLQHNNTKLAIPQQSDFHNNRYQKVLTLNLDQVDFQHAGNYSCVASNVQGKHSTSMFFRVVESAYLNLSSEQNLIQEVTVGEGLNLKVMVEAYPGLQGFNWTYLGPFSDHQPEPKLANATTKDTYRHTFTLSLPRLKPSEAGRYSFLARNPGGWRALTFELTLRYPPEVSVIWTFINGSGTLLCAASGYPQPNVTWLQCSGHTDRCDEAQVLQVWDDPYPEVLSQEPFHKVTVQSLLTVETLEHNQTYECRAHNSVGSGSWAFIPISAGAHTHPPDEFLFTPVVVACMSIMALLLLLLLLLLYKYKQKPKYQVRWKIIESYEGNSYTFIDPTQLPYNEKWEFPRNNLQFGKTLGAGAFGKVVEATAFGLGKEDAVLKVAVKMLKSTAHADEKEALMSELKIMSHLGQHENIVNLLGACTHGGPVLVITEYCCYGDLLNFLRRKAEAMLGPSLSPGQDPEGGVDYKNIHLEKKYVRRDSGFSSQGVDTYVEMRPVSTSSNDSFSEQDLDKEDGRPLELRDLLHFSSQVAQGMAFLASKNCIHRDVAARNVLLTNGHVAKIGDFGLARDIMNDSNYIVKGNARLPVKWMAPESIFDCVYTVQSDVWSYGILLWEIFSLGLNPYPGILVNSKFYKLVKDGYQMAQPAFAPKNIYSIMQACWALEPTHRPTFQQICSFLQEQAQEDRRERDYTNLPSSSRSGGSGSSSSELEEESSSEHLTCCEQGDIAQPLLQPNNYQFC
# Outline: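 Cell-free recombinant human CSF1R kinase with fluorescent substrate, product separated by electrophoretic mobility shift; read 1 h after dosing. Primary screen at 25 uM in duplicate, actives then in concentration-response up to 50 uM, relative to DMSO.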
# [13] = target: human Ephrin type-A Receptor 1 (EphA1), EPHA1 (gene 2041) (UniProt P21709); test: NVS_ENZ_hEphA1: NovaScreen (NVS) Enzymatic Assay for human Ephrin type-A Receptor 1 (EphA1) (AID 2283158);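 also: activity is signal loss versus DMSO meaning EphA1 kinase inhibition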
# Outline: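 Cell-free enzymatic assay with recombinant EphA1 and fluorescent substrate; product separated by electrophoretic mobility shift, fluorescence intensity read 1 hour after dosing. Loss of signal versus DMSO baseline; primary duplicate screen at 25 uM, actives followed to 50 uM top concentration.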
# [14] = target: Caspase-3 (Homo sapiens) (UniProt P42574); test: NVS_ENZ_hCASP3: NovaScreen (NVS) Enzymatic Assay for human Caspase 3 (CASP3) (AID 2283139)
# Outline: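 Recombinant human caspase-3 from E. coli with a fluorogenic substrate, read by fluorescence 1 h after dosing. Primary screen in duplicate at 25 uM. Actives (for example ≥30% inhibition) rerun as concentration-response up to 50 uM.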
# [15] = target: human Janus Kinase 2 (Jak2), JAK2 (gene 3717) (UniProt O60674); test: NVS_ENZ_hJak2: NovaScreen (NVS) Enzymatic Assay for human Janus Kinase 2 (Jak2) (AID 2283169)
# Outline: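 Cell-free recombinant human JAK2 enzyme activity assay, fluorescence/electrophoretic mobility shift read 1 h after dosing. Screened in duplicate at 25 uM, then concentration-response up to 50 uM; activity as signal loss relative to DMSO.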
# [16] = target: human AKT serine/threonine Kinase 2 (AKT2), AKT2 (gene 208) (UniProt P31751); test: NVS_ENZ_hAKT2: NovaScreen (NVS) Enzymatic Assay for human AKT serine/threonine Kinase 2 (AKT2) (AID 2283141)
# Outline: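 Cell-free fluorescence/electrophoretic mobility shift readout of recombinant human AKT2 activity, 1 h after chemical dosing. Duplicate primary screen at 25 uM, then singleton concentration-response up to 50 uM; loss of signal versus DMSO baseline.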
structure (smiles),measurement,setting,value
CN(C)c1ccc(C(=C2C=CC(=[N+](C)C)C=C2)c2ccc(N(C)C)cc2)cc1,AC50,[1],14 µM (active)
same,AC50,[2],1.62 µM (active)
NCc1cccc(C2CCN(C(=O)c3ccc(C#Cc4ccccc4F)o3)CC2)c1,AC50,[1],41.8 µM (active)
same,AC50,[2],25 µM (active)
O=C(Nc1ccc(Cl)cc1)Nc1ccc(Cl)c(Cl)c1,AC50,[1],16.3 µM (active)
same,outcome,[3],inactive
CCN(Cc1cccnc1)C(=O)c1cccc(Cl)c1[C@]1(C)C(=O)N(Cc2ccc(OC)cc2OC)c2ccc(Cl)cc21,outcome,[4],inactive
same,outcome,[5],inactive
same,AC50,[3],14.1 µM (active)
same,AC50,[6],3.84 µM (active)
same,AC50,[2],16.8 µM (active)
same,outcome,[7],inactive
OCCO,outcome,[1],inactive
same,outcome,[8],inactive
CC/C(=C(/CC)c1ccc(O)cc1)c1ccc(O)cc1,outcome,[9],inactive
same,outcome,[10],inactive
same,outcome,[11],inactive
same,outcome,[12],inactive
same,outcome,[6],inactive
same,outcome,[2],inactive
same,outcome,[13],inactive
CO[C@H]1/C=C/O[C@@]2(C)Oc3c(C)c(O)c4c(O)c(c(/C=N/N5CCN(C)CC5)c(O)c4c3C2=O)NC(=O)/C(C)=C\C=C\[C@H](C)[C@H](O)[C@@H](C)[C@@H](O)[C@@H](C)[C@H](OC(C)=O)[C@@H]1C,AC50,[10],25.1 µM (active)
same,outcome,[1],inactive
same,AC50,[11],6.48 µM (active)
same,AC50,[3],7.6 µM (active)
CCN(Cc1cccc(S(=O)(=O)O)c1)c1ccc(C(=C2C=CC(=[N+](CC)Cc3cccc(S(=O)(=O)O)c3)C=C2)c2ccccc2S(=O)(=O)[O-])cc1,AC50,[4],5.36 µM (active)
same,outcome,[14],inactive
same,AC50,[1],14.8 µM (active)
same,AC50,[5],4.96 µM (active)
same,outcome,[11],inactive
same,AC50,[12],2.94 µM (active)
same,AC50,[3],12.5 µM (active)
same,AC50,[6],3.18 µM (active)
same,AC50,[15],12.4 µM (active)
CCCCCCCCOC(=O)c1cc(O)c(O)c(O)c1,AC50,[4],25.4 µM (active)
same,outcome,[10],inactive
same,outcome,[16],inactive
same,outcome,[5],inactive
same,outcome,[3],inactive
same,AC50,[6],12.5 µM (active)
same,outcome,[7],inactive
CC[C@H](NC(=O)c1cc(F)ccc1NS(=O)(=O)c1cccc2cccnc12)c1ccccc1,outcome,[4],inactive
